Compound activity as filed in PubChem.
Hits are enriched below; roughly 3.5% of the tested compounds scored in any of these assays.
BoNT-A LC inh2 – inhibitors of Botulinum neurotoxin A light chain protease; multiplex microsphere protease substrate cleavage, flow cytometry; inhibition, % at 10 µM; 360,000 tested, 0.17% active; AID 588499; note: plate controls were buffer without enzyme for full effect and enzyme alone for no effect
BoNT F protease – inhibitors of Botulinum neurotoxin F light chain protease; Multiplex microsphere protease cleavage assay, flow cytometry; inhibition, % at 10 µM; 360,000 tested, 0.22% active; AID 588497; in the data active = inhibition above about 35%, passing the limit was not always enough; inconclusive = no clear call, values can overlap the other calls; note: plate controls were buffer without enzyme for full effect and enzyme alone for no effect
Anthrax LF prot – inhibitors of Bacillus anthracis lethal factor protease; 360,000 tested, 0.12% active; AID 588501; P15917; inhibition, % at 10 µM; multiplex microsphere protease cleavage assay, LF; note: plate controls were buffer without enzyme for full effect and enzyme alone for no effect
Target sequence (P15917 whole entry, looked up): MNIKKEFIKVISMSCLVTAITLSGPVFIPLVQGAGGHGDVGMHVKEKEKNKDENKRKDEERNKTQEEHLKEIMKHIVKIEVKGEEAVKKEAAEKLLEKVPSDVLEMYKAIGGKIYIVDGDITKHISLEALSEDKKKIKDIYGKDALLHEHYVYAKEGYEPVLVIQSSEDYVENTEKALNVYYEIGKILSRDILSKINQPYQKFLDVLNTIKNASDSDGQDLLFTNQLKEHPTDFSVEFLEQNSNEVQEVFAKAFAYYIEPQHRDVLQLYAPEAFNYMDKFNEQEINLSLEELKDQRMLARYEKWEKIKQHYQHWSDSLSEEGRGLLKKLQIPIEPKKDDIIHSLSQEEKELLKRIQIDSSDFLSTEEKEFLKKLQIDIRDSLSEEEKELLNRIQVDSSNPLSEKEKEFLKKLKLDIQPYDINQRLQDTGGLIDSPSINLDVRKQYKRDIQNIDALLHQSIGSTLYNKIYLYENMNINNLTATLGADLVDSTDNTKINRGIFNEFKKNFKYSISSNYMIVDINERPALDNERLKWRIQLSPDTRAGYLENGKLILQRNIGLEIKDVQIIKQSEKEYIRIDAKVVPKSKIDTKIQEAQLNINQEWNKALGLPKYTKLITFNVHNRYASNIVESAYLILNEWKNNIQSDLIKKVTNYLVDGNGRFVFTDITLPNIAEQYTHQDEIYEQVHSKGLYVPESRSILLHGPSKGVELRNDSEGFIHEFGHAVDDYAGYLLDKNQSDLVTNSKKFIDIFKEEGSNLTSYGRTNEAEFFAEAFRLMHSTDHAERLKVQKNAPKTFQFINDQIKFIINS
Vc quorum ag – inducers of Vibrio cholerae quorum light production without autoinducers; V. cholerae BH1578 lux reporter, luminescence, 6 h; activation, % at 18.7 µM; 350,000 tested, 0.16% active; in the data active = activation mostly above about 9.7%, no sharp cut-off; inconclusive = no clear call, values can overlap the other calls; inactive = mostly below about 3.7%
Autofluor counter – counter-screen for toxin protease inhibitors: compound fluorescence. compound autofluorescence counterscreen, microsphere flow cytometry; active compounds read high. fluorescence intensity (test concentration not listed). 360,000 tested, 3.1% active; in the data active = fluorescence intensity above about 16000; inconclusive = no clear call, values can overlap the other calls
Numbers without * were called inactive. Cut-off read from the data, not from the text of the source, unless noted: active = inhibition above about 30%; inconclusive = no clear call, values can overlap the other calls; inactive = below that.

Results for CC(=O)c1cccc(NC(=O)C2(C)Cc3c(-c4cccc(C(F)(F)F)c4)ccnc3O2)c1 (configuration not stated) ?
BoNT-A LC inh2: -0.3; BoNT F protease: 0.6; Anthrax LF prot: -4.1; Vc quorum ag: -0.3; Autofluor counter: 3989

What do the screens show for `COC(=O)CCC[C@H]1CC2(C[C@H](CCCO[Si](C)(C)C(C)(C)C)N1C(=O)OC(C)(C)C)OCCO2`?
BoNT-A LC inh2: -0.5; BoNT F protease: -2.6; Anthrax LF prot: -9.4; Vc quorum ag: -0.6; Autofluor counter: 2981

What do the screens show for `Cc1ccc(OCc2nnc(SCC(=O)O)n2N)cc1`?
BoNT-A LC inh2: 0.0; BoNT F protease: -10.2; Anthrax LF prot: 0.2; Vc quorum ag: inactive; Autofluor counter: 9404

What do the screens show for `O=c1cc(CO)oc(CN2CCN(c3ccccc3)CC2)c1O`?
BoNT-A LC inh2: 0.8; BoNT F protease: -9.4; Anthrax LF prot: -3.1; Vc quorum ag: -10.0; Autofluor counter: 4712

What do the screens show for `Cc1cc2c(c(Sc3ccccc3)n1)C(=O)OC2`?
BoNT-A LC inh2: -1.6; BoNT F protease: -2.3; Anthrax LF prot: -3.9; Vc quorum ag: inactive; Autofluor counter: 24407*

What do the screens show for `Cc1ccc(S(=O)(=O)CCc2nc3ccccc3s2)cc1`?
BoNT-A LC inh2: 1.1; BoNT F protease: 2.9; Anthrax LF prot: -1.6; Vc quorum ag: 2.6; Autofluor counter: 4777

What do the screens show for `O=C(NCc1ccccc1F)C1CCN(C(=O)NCc2ccccc2)CC1`?
BoNT-A LC inh2: -1.8; BoNT F protease: -2.9; Anthrax LF prot: -5.8; Vc quorum ag: -3.0; Autofluor counter: 17003*

How did O=C1C(Cc2ccc(O)cc2)NC(=S)N1c1ccccc1 (configuration not stated) do in these assays?
BoNT-A LC inh2: -2.6; BoNT F protease: -1.9; Anthrax LF prot: -1.4; Vc quorum ag: -0.5; Autofluor counter: 23822*

What do the screens show for `COc1ccc(C(=O)COC(=O)CCN=C2NS(=O)(=O)c3ccccc32)cc1OC`?
BoNT-A LC inh2: -0.5; BoNT F protease: 0.2; Anthrax LF prot: -1.5; Vc quorum ag: inactive; Autofluor counter: 20801*

What do the screens show for `O=C1/C(=C/c2cccc([N+](=O)[O-])c2)N2CCC1CC2`?
BoNT-A LC inh2: 0.7; BoNT F protease: 3.1; Anthrax LF prot: 1.4; Vc quorum ag: -0.2; Autofluor counter: 2260

Results for CCC(C(=O)NNC(=O)c1cnccn1)c1ccccc1 (configuration not stated) ?
BoNT-A LC inh2: -0.3; BoNT F protease: 1.0; Anthrax LF prot: 1.0; Vc quorum ag: -0.7; Autofluor counter: 8339

Results for Cc1cc(NS(=O)(=O)c2ccc(NC(=O)CSc3nc4ncccc4[nH]3)cc2)nc(C)n1 ?
BoNT-A LC inh2: -0.5; BoNT F protease: 0.0; Anthrax LF prot: -8.2; Vc quorum ag: 2.3; Autofluor counter: 6054

How did COc1ccc(NC(=O)C2=CCN(S(=O)(=O)c3ccccc3)CC2)cc1OC do in these assays?
Vc quorum ag: -0.2

What do the screens show for `COc1cccc(O)c1CN1CCCC(C(=O)c2cccc(C(F)(F)F)c2)C1` (configuration not stated)?
BoNT-A LC inh2: -0.2; BoNT F protease: 0.6; Anthrax LF prot: -5.2; Vc quorum ag: -0.1; Autofluor counter: 4196

How did CC(=O)Nc1cccc(NC(=O)CCn2cnc3cc(C)c(C)cc32)c1 do in these assays?
BoNT-A LC inh2: -0.2; BoNT F protease: -1.9; Anthrax LF prot: -1.7; Vc quorum ag: inactive; Autofluor counter: 22641*

How did CC1(C)NC(=O)N(CCCOc2ccccc2Br)C1=O do in these assays?
BoNT-A LC inh2: 1.2; BoNT F protease: 3.7; Anthrax LF prot: 0.5; Vc quorum ag: -0.2; Autofluor counter: 16174*

What do the screens show for `COc1ccc(OC)c(NC(=O)CSc2nc3ccccc3c(=O)n2CCNC(C)=O)c1`?
BoNT-A LC inh2: -2.9; BoNT F protease: -4.0; Anthrax LF prot: 1.3; Vc quorum ag: -5.3; Autofluor counter: 20543*

What do the screens show for `O=C(NCc1ccco1)c1cc(-c2ccc(F)cc2)on1`?
BoNT-A LC inh2: 2.9; BoNT F protease: 1.1; Anthrax LF prot: -7.9; Vc quorum ag: -0.5; Autofluor counter: 22220*

How did C=CCNC(=O)CCNS(=O)(=O)c1ccc(Br)cc1 do in these assays?
BoNT-A LC inh2: 2.0; BoNT F protease: 0.1; Anthrax LF prot: -4.8; Vc quorum ag: -0.4; Autofluor counter: 22875*

Results for Cc1ccc(-c2csc(N/N=C/c3ccco3)n2)cc1 ?
BoNT-A LC inh2: 0.0; BoNT F protease: -6.0; Anthrax LF prot: -5.5; Vc quorum ag: -0.2; Autofluor counter: 23231*

Results for C/C(=N/NC(=O)COc1cc(C)ccc1C(C)C)C(=O)O ?
BoNT-A LC inh2: -0.2; BoNT F protease: -2.4; Anthrax LF prot: -0.9; Vc quorum ag: -0.1; Autofluor counter: 2686

Results for O=C(CSc1ncnc2c1nnn2Cc1ccccc1)NC1CCCCC1 ?
BoNT-A LC inh2: 1.5; BoNT F protease: 3.2; Anthrax LF prot: 6.5; Vc quorum ag: -5.0; Autofluor counter: 5143

How did CC(=O)c1ccc(-n2c(C)ccc2-c2ccccc2)cc1 do in these assays?
BoNT-A LC inh2: 1.1; BoNT F protease: -2.2; Anthrax LF prot: -5.8; Vc quorum ag: inactive; Autofluor counter: 23002*

How did CC(C)c1cccc(C(C)C)c1OCCCCCN1CCOCC1 do in these assays?
BoNT-A LC inh2: -0.5; BoNT F protease: -6.5; Anthrax LF prot: -4.1; Vc quorum ag: -1.1; Autofluor counter: 6084

How did CC(C)Cn1c(N)c(C(=O)COC(=O)c2cc(S(=O)(=O)N3CCOCC3)ccc2Br)c(=O)n(C)c1=O do in these assays?
BoNT-A LC inh2: -0.1; BoNT F protease: 1.7; Anthrax LF prot: -10.2; Vc quorum ag: -2.7; Autofluor counter: 2917

Results for COc1c(F)c(F)c(C(=O)Nc2ccc(NC(=O)Cc3ccccc3)cc2)c(F)c1F ?
BoNT-A LC inh2: -0.9; BoNT F protease: -3.7; Anthrax LF prot: -8.7; Vc quorum ag: -0.8; Autofluor counter: 4368

What do the screens show for `CC(=O)Nc1cccc(C(=O)OC(C(=O)c2ccc(C)c(C)c2)c2ccccc2)c1` (configuration not stated)?
BoNT-A LC inh2: -0.8; BoNT F protease: -2.5; Anthrax LF prot: -12.9; Vc quorum ag: -2.0; Autofluor counter: 19826*

Results for CCc1ccc2c(c1)C(c1ccc([N+](=O)[O-])cc1)=NNC(c1ccc(C)cc1)=N2 ?
BoNT-A LC inh2: 0.1; BoNT F protease: 1.8; Anthrax LF prot: 2.5; Vc quorum ag: -0.2; Autofluor counter: 2454

What do the screens show for `O=C(O)CC(C(=O)NC1CCCCC1)C1CCCO1` (configuration not stated)?
BoNT-A LC inh2: 2.2; BoNT F protease: 4.0; Anthrax LF prot: -0.8; Vc quorum ag: inactive; Autofluor counter: 22137*

What do the screens show for `Cc1cc(C(=O)Nc2nnc(C(F)(F)F)s2)no1`?
BoNT-A LC inh2: 0.4; BoNT F protease: -0.4; Anthrax LF prot: 0.8; Vc quorum ag: -0.2; Autofluor counter: 22963*

What do the screens show for `CC1=C(C(=O)OCC(C)C)C(c2ccsc2)NC(=O)N1` (configuration not stated)?
BoNT-A LC inh2: -0.2; BoNT F protease: -3.3; Anthrax LF prot: -4.8; Vc quorum ag: -6.2; Autofluor counter: 16729*
